Compounds without any hit were thinned out: in the full panel of roughly 79,000, 15% have a hit. Active and inactive are the calls of the source. No stated cut-off is given here; in the data, active means growth inhibition above about 70%; inactive means the rest.
Key:
[1] = NCI Yeast Anticancer Drug Screen. Data for the wt1 strain (AID 149);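 further: 0% = growth of vehicle-treated wt1 cultures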; conditions: S. cerevisiae wt1 strain (SPY 50644) growth inhibition, hits give high values
Method in brief: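 wt1 yeast, compound-treated; % growth inhibition vs vehicle control.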

[2] = NCI Yeast Anticancer Drug Screen. Data for the rad50EPP+ strain (AID 151);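 further: 0% = growth of vehicle-treated control cultures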; conditions: S. cerevisiae rad50 mutant strain, hits give high values
Method in brief: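 In this screen, rad50EPP+ yeast were exposed to compounds. Growth inhibition was scored against vehicle-treated controls.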

[3] = NCI Yeast Anticancer Drug Screen. Data for the mgt1 strain (AID 153); conditions: S. cerevisiae mgt1 mutant growth inhibition, hits give high values
Method in brief: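 mgt1 strain exposed; growth vs vehicle control recorded as inhibition.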

[4] = NCI Yeast Anticancer Drug Screen. Data for the rad50 strain (AID 155);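 further: 0% = growth of vehicle-only cultures of the same strain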; conditions: S. cerevisiae rad50 strain growth inhibition, hits give high values
Method in brief: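 Genetically altered yeast (DNA repair pathway); compound treatment; growth inhibition vs vehicle ctrl.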

[5] = NCI Yeast Anticancer Drug Screen. Data for the mec2-1 strain (AID 157); conditions: S. cerevisiae mec2-1 strain, hits give high values
Method in brief: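 Vehicle-treated cultures served as reference for growth inhibition of compound-exposed mec2-1 yeast.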

[6] = NCI Yeast Anticancer Drug Screen. Data for the rad14 strain (AID 159);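 further: 0% = growth of vehicle-treated control cultures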; conditions: S. cerevisiae rad14 strain growth inhibition, hits give high values
Method in brief: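 Test compounds were applied to a repair-deficient yeast strain. Its growth was then compared with that of cultures given vehicle alone, and inhibition was expressed relative to those controls.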

[7] = NCI Yeast Anticancer Drug Screen. Data for the sgs1 mgt1 strain (AID 161);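 further: 0% = growth of cultures given vehicle only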; conditions: S. cerevisiae sgs1 mgt1 strain, hits give high values
Method in brief: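 Read-out: growth inhibition vs vehicle controls. Cells: mutant yeast strain deficient in DNA damage repair.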

[8] = NCI Yeast Anticancer Drug Screen. Data for the CLN2oe strain (AID 163);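 further: 0% = growth of vehicle-only control cultures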; conditions: S. cerevisiae CLN2oe strain, hits give high values
Method in brief: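 Inhibition relative to vehicle-treated yeast is reported. Cells: strain with genetic alteration in cell-cycle control, grown with compound.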

[9] = NCI Yeast Anticancer Drug Screen. Data for the cln2 rad14 strain (AID 165);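 further: 0% = growth equal to vehicle treated cultures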; conditions: S. cerevisiae cln2 rad14 strain, hits give high values
Method in brief: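 Each compound was tested on cln2 rad14 yeast. Inhibition of growth was calculated against vehicle-exposed controls.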

[10] = NCI Yeast Anticancer Drug Screen. Data for the bub3 strain (AID 167); conditions: S. cerevisiae bub3 mutant strain, hits give high values
Method in brief: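 Yeast carrying a defined mutation is treated with each compound, and growth is compared with that of vehicle-exposed cells to give inhibition.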

[11] = NCI Yeast Anticancer Drug Screen. Data for the wt2 strain (AID 169);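 further: 0% = growth of vehicle-treated yeast cultures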; conditions: S. cerevisiae wt2 strain growth inhibition, hits give high values
Method in brief: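 Inhibition of yeast growth was determined after compound treatment, normalised to controls receiving only vehicle.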

[12] = NCI Yeast Anticancer Drug Screen. Data for the mlh1 strain (AID 171);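 further: 0% = growth of vehicle-treated control cultures of the same strain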; conditions: S. cerevisiae mlh1 strain growth inhibition, hits give high values
Method in brief: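 Vehicle-normalised growth inhibition of a repair- or checkpoint-altered yeast strain following compound treatment.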

[13] = NCI Yeast Anticancer Drug Screen. Data for the sgs1 strain (AID 173);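 further: 0% = growth of vehicle-only control cultures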; conditions: S. cerevisiae sgs1 mutant, hits give high values
Method in brief: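 Screen format: yeast with repair or checkpoint alterations, compound exposure, growth read relative to vehicle.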

[14] = NCI Yeast Anticancer Drug Screen. Data for the mlh1 rad18 strain (AID 175); conditions: S. cerevisiae mlh1 rad18 strain growth inhibition, hits give high values
Method in brief: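 Vehicle-treated cultures served as the reference for growth inhibition in a yeast strain carrying DNA damage repair alterations exposed to each compound.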

[15] = NCI Yeast Anticancer Drug Screen. Data for the rad18 strain (AID 177); conditions: S. cerevisiae rad18 mutant growth inhibition, hits give high values
Method in brief: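 Test articles were incubated with altered yeast defective in DNA damage repair. Results are given as inhibition of growth versus vehicle.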

[16] = NCI Yeast Anticancer Drug Screen. Data for the rad52 strain (AID 147);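 further: 0% = growth of vehicle-treated control cultures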; conditions: S. cerevisiae rad52 mutant growth inhibition, hits give high values
Method in brief: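 Vehicle-treated cultures served as the reference for growth inhibition of compound-exposed yeast bearing a DNA repair mutation.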

[17] = at 5.0 µM (retest, dose inferred, filed as 0.5)
[18] = at 50.0 µM (retest, dose inferred, filed as 5.0)

Measured: growth inhibition

CCCCCCCCCCCCCCCCP(=O)(O)OCC(N)C(=O)O (stereo unspecified)
active: [1]; at 100.0 µM 97% | [3]; at 100.0 µM 97% | [4]; at 100.0 µM 96% | [5]; at 100.0 µM 96% | [6]; at 100.0 µM 93% | [7]; at 50.0 µM 93.5% | [12]; at 100.0 µM 96% | [13]; at 100.0 µM 95% | [14]; at 50.0 µM 73.9% | [15]; at 100.0 µM 97%
inactive: [1]; at 1.2 µM -38% | [1]; at 3.7 µM -46% | [1]; at 11.0 µM -46% | [1]; at 33.0 µM -31% | [2]; at 1.2 µM 0% | [2]; at 3.7 µM -5% | [2]; at 11.0 µM 5% | [2]; at 33.0 µM 20% | [2]; at 100.0 µM 69% | [3]; at 1.2 µM 15% | [3]; at 3.7 µM 21% | [3]; at 11.0 µM 7% | [3]; at 33.0 µM 43% | [4]; at 1.2 µM -14% | [4]; at 3.7 µM -14% | [4]; [17] -19% | [4]; at 11.0 µM -39% | [4]; at 33.0 µM 6% | [4]; [18] 46% | [4]; at 50.0 µM 66.9% | [5]; at 1.2 µM -22% | [5]; at 3.7 µM -24% | [5]; [17] -11% | [5]; at 11.0 µM -25% | [5]; at 33.0 µM -20% | [5]; [18] 3% | [5]; at 50.0 µM 58.8% | [6]; at 1.2 µM -67% | [6]; at 3.7 µM -61% | [6]; at 11.0 µM -55% | [6]; at 33.0 µM -47% | [7]; [17] -11% | [7]; [18] 39% | [8]; at 1.2 µM 1% | [8]; at 3.7 µM -3% | [8]; at 11.0 µM 0% | [8]; at 33.0 µM -6% | [8]; at 100.0 µM -8% | [9]; [17] 23% | [9]; [18] 7% | [9]; at 50.0 µM 60.9% | [10]; at 1.2 µM -1% | [10]; at 3.7 µM 1% | [10]; [17] -9% | [10]; at 11.0 µM 0% | [10]; at 33.0 µM -1% | [10]; [18] -8% | [10]; at 50.0 µM 60.1% | [10]; at 100.0 µM -13% | [11]; at 1.2 µM -1% | [11]; at 3.7 µM -2% | [11]; at 11.0 µM -4% | [11]; at 33.0 µM -2% | [11]; at 100.0 µM -3% | [12]; at 1.2 µM -18% | [12]; at 3.7 µM -26% | [12]; at 11.0 µM -53% | [12]; at 33.0 µM 20% | [13]; at 1.2 µM -31% | [13]; at 3.7 µM -58% | [13]; at 11.0 µM -44% | [13]; at 33.0 µM 18% | [14]; [17] -34% | [14]; [18] 29% | [15]; at 1.2 µM -3% | [15]; at 3.7 µM -8% | [15]; at 11.0 µM -10% | [15]; at 33.0 µM 14%

c1ccc(N=c2nc(N3CCOCC3)ss2)cc1
inactive: [16]; at 1.2 µM -3% | [16]; at 3.7 µM 3% | [16]; at 11.0 µM 27% | [1]; at 1.2 µM -3% | [1]; at 3.7 µM 4% | [1]; at 11.0 µM 15% | [3]; at 1.2 µM -3% | [3]; at 3.7 µM 11% | [4]; at 1.2 µM -6% | [4]; at 3.7 µM 6% | [4]; [17] 19% | [4]; at 11.0 µM 51% | [5]; at 1.2 µM -4% | [5]; at 3.7 µM 7% | [5]; [17] 14% | [5]; at 11.0 µM 37% | [6]; at 1.2 µM -3% | [6]; at 3.7 µM 13% | [6]; at 11.0 µM 61% | [7]; [17] 58% | [8]; at 1.2 µM -11% | [8]; at 3.7 µM -13% | [8]; at 11.0 µM 3% | [9]; [17] -5% | [10]; at 1.2 µM -5% | [10]; at 3.7 µM 5% | [10]; [17] 8% | [10]; at 11.0 µM 56% | [11]; at 1.2 µM -1% | [11]; at 3.7 µM 18% | [11]; at 11.0 µM 53% | [12]; at 1.2 µM -1% | [12]; at 3.7 µM 14% | [13]; at 1.2 µM 7% | [13]; at 3.7 µM 37% | [14]; [17] 26% | [15]; at 1.2 µM 0% | [15]; at 3.7 µM 18% | [15]; at 11.0 µM 64%
active: [16]; at 33.0 µM 98% | [16]; at 100.0 µM 99% | [1]; at 33.0 µM 98% | [1]; at 100.0 µM 98% | [3]; at 11.0 µM 71% | [3]; at 33.0 µM 99% | [3]; at 100.0 µM 99% | [4]; at 33.0 µM 99% | [4]; [18] 99% | [4]; at 50.0 µM 98.6% | [4]; at 100.0 µM 99% | [5]; at 33.0 µM 99% | [5]; [18] 100% | [5]; at 50.0 µM 99.7% | [5]; at 100.0 µM 99% | [6]; at 33.0 µM 99% | [6]; at 100.0 µM 99% | [7]; [18] 100% | [7]; at 50.0 µM 98.7% | [8]; at 33.0 µM 87% | [8]; at 100.0 µM 98% | [9]; [18] 99% | [9]; at 50.0 µM 93.4% | [10]; at 33.0 µM 99% | [10]; [18] 99% | [10]; at 50.0 µM 99.3% | [10]; at 100.0 µM 99% | [11]; at 33.0 µM 98% | [11]; at 100.0 µM 99% | [12]; at 11.0 µM 73% | [12]; at 33.0 µM 99% | [12]; at 100.0 µM 99% | [13]; at 11.0 µM 87% | [13]; at 33.0 µM 99% | [13]; at 100.0 µM 99% | [14]; [18] 98% | [14]; at 50.0 µM 98.4% | [15]; at 33.0 µM 99% | [15]; at 100.0 µM 94%
